Compound activity: PubChem, National Center for Advancing Translational Sciences (NCATS)
Marburg entry inh = qHTS for inhibitors of binding or entry into cells for Marburg Virus. Marburg virus pseudotyped entry inhibition, cell reporter. Potency, µM (series often up to 37.8 µM), usual class: inhibitors. 300,000 compounds, 1.8% hits. AID 540276, 2011; calls by dose curve; tested in HEK293 cells
LASV entry inh = qHTS for Inhibitors of binding or entry into cells for Lassa Virus. 300,000 compounds, 1.2% hits. Lassa virus pseudotype entry inhibition, cell reporter. AID 540256, 2011. Potency, µM (series often up to 37.9 µM), usual class: inhibitors; calls by dose curve; tested in HEK293 cells; further: nearly all actives have a fitted effect of over 50% in size
HCV inh = qHTS Assay for Inhibitors of Hepatitis C Virus (HCV). Potency, µM (titrated, usually from 41.8 µM), actives largely listed as inhibitors. Huh7.5.1 HCVcc-Cre infection, luciferase reporter, 44 h. 340,000 compounds, 3.4% hits; active means well fitted inhibition curve with a large enough effect; inconclusive means small, poorly fitted or top-dose-only effect, or another doubt; inactive means no such curve, though single readings can be large or run the other way
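Luciferase read-out (15 sec integration) after a 15 min room-temperature substrate step quantifies HCVcc-Cre infection. Cells, 1,000 per well, had compound added 4 h post-plating, then virus at ~0.5 moi, and were cultured 44 h.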
FMDV antiviral = High Throughput Screening for Foot and Mouth Disease Virus Antivirals | FMDV antiviral cell-based qHTS | 410,000 compounds, 1.2% hits | Potency, µM (highest dose often 57.9 µM), most hits filed as inhibitors | AID 1159524, 2015; calls by dose curve; tested in HEK293T cells; further: read-out not given here; nearly all actives have a fitted effect of over 45% in size
SARS PLP yeast = qHTS of Yeast-based Assay for SARS-CoV PLP; S. cerevisiae expressing SARS-CoV PLpro, growth rescue; Potency, µM (highest dose often 32.9 µM), hits mostly activators; 330,000 compounds, 0.19% hits; calls by dose curve; further: nearly all actives have a fitted effect of over 55% in size
HCMV inh = qHTS Assay for inhibitors of the human cytomegalovirus (HCMV); activity change, negative = inhibition, % at 57.5 µM; AID 1259415, 2018; 410,000 compounds, 4.5% hits; HFF cells, HCMV-luciferase reporter, 72 h; hits give low values; in the data active means activity change below about -60%; inconclusive means no clear call, values can overlap the other calls; inactive means above about -39%
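After 16 h attachment at 37C, HFF cells received test compound and HCMV-luciferase (1 PFU/cell); reporter luminescence read 72 h later, data normalized against buffer-only and known inhibitor Salinomycin.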
Numbers stand for hits; – = inactive; ? = inconclusive; · = no result given; ! = not active in a repeat. Compounds with a hit are over-represented: about 8% of the library has one in this group of screens.

SMILES | Marburg entry inh | LASV entry inh | HCV inh | FMDV antiviral | SARS PLP yeast | HCMV inh
Cc1cc(S(=O)(=O)NCCc2ccccc2)c(C)s1 | – | – | ? | – | – | -97.5
Cc1cccc(Nc2ncccc2C(=O)O)c1C | – | · | – | – | – | –
Cc1cccc(Nc2nc(NCc3ccco3)nc(N)c2[N+](=O)[O-])c1 | 5.6µM | ? | ? | – | – | –
CC(C)C(C)NC(=O)CSc1nc2scc(-c3ccco3)c2c(=O)n1-c1ccccc1 (stereo not drawn) | – | – | – | – | – | -63
CC1CCN(S(=O)(=O)c2ccc(NC(=O)Cn3nnc(-c4ccccc4)n3)cc2)CC1 | ? | – | – | – | – | –
COc1ccc(N2C(=O)/C(=C/C=C/c3ccccc3[N+](=O)[O-])C(=O)NC2=S)cc1 | – | – | – | 22.4µM | – | –
CCc1ccc(NC(=O)c2cc(CN3CCOCC3)on2)cc1 | · | – | · | – | · | –
CCC(Sc1ncccc1C(=O)Oc1ccccc1Cl)C(=O)Nc1ccccc1OC (stereo not drawn) | · | – | · | – | · | –
COc1ccc(Nc2oc(-c3ccco3)nc2S(=O)(=O)c2ccc(F)cc2)cc1 | – | – | ? | – | – | ?
O=C(Nc1ccc(Cl)cc1)Nc1nnc(CSc2ccc(Cl)cc2)s1 | ? | – | ? | ? | – | -85
COc1ccc(C(=O)NCC(c2cccs2)N2CCOCC2)cc1OC (stereo not drawn) | · | · | – | – | – | –
Cc1cc(C)n(C(C)CC(=O)Nc2ccc(C)c(N(C)C)c2)n1 (stereo not drawn) | · | – | · | – | · | –
COc1cccc(-c2sc3ccccc3c2-c2ccc(OCCN3CCCC3)cc2)c1 | · | · | ? | ? | – | –
C=CC[C@@H]1C=CC(ON=CC[C@@H]2C=C[C@@H](OC(C)=O)[C@@H](COC(C)=O)O2)[C@H](CO)O1 (stereo partly drawn) | – | · | · | · | · | ·
COc1ccc(N2CCOCC2)c(NC(=O)c2ccc(Br)o2)c1 | ? | – | · | ? | – | -81
Cc1ccc(N/C(N)=N/c2nc(CSc3nnc(C)s3)cc(=O)[nH]2)c(C)c1 | · | · | – | – | – | -88
Cc1csc(NC(=O)C2COc3ccccc3O2)n1 (stereo not drawn) | 4.5µM | ? | – | 13µM | – | –
CCOC(=O)c1ccc(NC(=O)C2(c3ccc(OC)cc3)CCOCC2)cc1 | – | ? | – | – | – | –
C[C@H](NC(=O)c1cccc2ccccc12)C(O)c1nc2ccccc2[nH]1 (stereo partly drawn) | · | · | · | · | · | –
NC(=O)C1CCN(C(=O)c2ccccc2CCc2ccccc2)CC1 | ? | – | – | – | – | –
COC(=O)c1c(OCc2ccccn2)cc(=O)n2c1CCN(C(=O)c1n[nH]c3c1CCCC3)CC2 | · | · | · | – | · | ·
COc1ccc(Cl)cc1NC(=O)CSc1cn(CC(=O)N2CCCCCC2)c2ccccc12 | · | ? | · | ? | · | –
CN(CCC#N)C(=O)COC(=O)c1ccc2[nH]c3c(c2c1)CCCC3 | ? | ? | ? | – | – | -72.6
Cc1c(Cl)cccc1NC(=O)COC(=O)c1c2c(nc3ccccc13)CCN(Cc1ccccc1)C2 | 2.59µM | ? | ? | ? | – | –
Cc1c(-c2nc(-c3ccc4c(c3)OCO4)no2)nnn1-c1ccc(C(C)C)cc1 | · | – | · | – | · | –
SMILES | Marburg entry inh | LASV entry inh | HCV inh | FMDV antiviral | SARS PLP yeast | HCMV inh
COc1ccc(CC(N)c2csc(NC(=O)c3ccccc3OC)n2)cc1 (stereo not drawn) | · | · | · | – | · | -81
Cc1nc(N2CCCCC2C)c2c(C)c(C(=O)Nc3cccc(C(F)(F)F)c3)sc2n1 (stereo not drawn) | ? | – | ? | ? | – | –
Cc1occc1-c1nnc(SCC(=O)Nc2nc(C(C)(C)C)cs2)o1 | ? | – | ? | – | – | -69.4
CCc1ccc(CNc2ccc3c(c2)ncn3C(C)(C)C)cc1 | 10µM | 1.8µM | – | – | – | -64!
CCOC(=O)C1(Cc2ccccc2)CCN(Cc2cn[nH]c2-c2ccccc2)CC1 | · | · | ? | ? | – | -78
O=C(c1cccs1)N(Cc1cccnc1)c1nc2ccc(F)cc2s1 | · | – | · | ? | · | ?
Cc1ncc2c(c1CNC(=O)c1ccc3c(c1)OCO3)CCN(C(=O)c1noc3c1CCCC3)C2 | · | · | · | – | · | ·
N#C/C(=C\C=C\c1ccccc1)C(=O)Nc1ccccc1 | – | – | – | – | – | ?
O=C(Nc1ccc(S(=O)(=O)N2CCCCC2)cc1)C1CCCCC1 | – | ? | – | – | – | –
COc1cccc(-c2ncn(CCc3ccccc3OC)c2C(C)C)c1 | · | · | · | 32µM | · | -101
COC(=O)CN1C(=O)CSc2ccc(S(=O)(=O)Nc3cccc(C)c3)cc21 | · | – | · | – | · | –
CN(C)c1oc(-c2ccccc2Cl)nc1S(=O)(=O)c1ccccc1 | · | · | – | – | – | –
CSc1ncc(Cl)c(C(=O)Nc2ccc(S(=O)(=O)N3CCC(C)CC3)cc2)n1 | ? | ? | · | ? | · | -76.5
CC1CNCCN1S(=O)(=O)c1cccc2cnccc12 (stereo not drawn) | ? | ? | ? | ? | – | -64.3!
CCOC(=O)c1sc(NC(=O)c2ccncc2)c(C#N)c1C | ? | – | ? | ? | – | -68
CCCSc1nc2c([nH]c3ccccc32)c(=O)n1C | · | ? | · | – | · | –
CC(=O)c1c(C)[nH]c(C(=O)OCC(=O)Nc2cc(C)on2)c1C | – | – | ? | – | – | –
COc1ccccc1-c1coc2cc(O)ccc2c1=O | · | · | · | – | · | ·
COc1cccc(CN(C)C(=O)c2cc(COc3ccc4ncccc4c3)on2)c1 | – | ? | 5.6µM | 11µM | – | -86
COc1ccc(-c2noc(CCCC(=O)Nc3ccc(C(N)=O)cc3)n2)cc1 | ? | ? | – | ? | – | -89.7
COc1cc(-c2nc(-c3ccccc3)c(-c3ccc(Br)cc3)[nH]2)cc(OC)c1O | ? | ? | · | – | · | –
CC(C)=CCC/C(C)=C/CO/N=C1/C[C@@H](O)[C@@H](O)[C@@H]2[C@@H]3C(=O)N(C[C@@H]4CCCO4)C(=O)[C@H]3CC[C@@H]12 | – | · | · | · | · | ·
COc1ccc(C(=O)Nc2cccc(-c3nnc(-c4ccco4)o3)c2)cc1 | ? | – | 13µM | 35µM | – | –
CCN(c1ccccc1)c1nnc(NC(=O)Nc2ccc(C)cc2)s1 | – | ? | · | – | · | –
CCOc1cc(/C=N/NC(N)=O)cc(Br)c1OCc1ccccc1 | · | · | ? | ? | – | –
COc1ccc2c(c1)[C@@]13CCCC[C@H]1[C@@H](C2)NCC3 | 18µM | ? | · | · | · | ·
COc1ccc(CNc2ccc3cc(S(=O)(=O)N4CCCCC4)ccc3n2)cc1 | · | ? | · | – | · | –
CCOC(=O)Cn1c(=O)oc2cc(S(=O)(=O)Nc3ccc(N(CC)CC)cc3C)ccc21 | – | · | – | – | – | -76.6
